# According to ChEMBL document CHEMBL3988442, “University of Dundee, Small-Polar-MMV Screening Library” (2021):
# Target: AMP-activated protein kinase, AMPK (Homo sapiens) (UniProt P54646+O43741+P54619+Q9UGJ0+Q9Y478+Q13131+Q9UGI9)
# Assay: AMP-dependent Kinase enzyme assay. An in vitro enzyme assay that detects ADP turnover that is directly proportional to AMPK activity. This uses naive AMPK that is activated during the assay with MK-8722
# Type: functional
# Design: scale not given: direction of the effect not stated beside the values
# Settings: 30 µM
row,SMILES,Percent Effect [%]
1,c1nc(N2CCCC2)cnc1C1CCNCC1,11.5
2,COc1cccc(CNC(=O)C(C)N2CC(n3nc(C)cc3C)C2)c1 (stereo not given),0.116
3,COc1cc(OC)cc(-c2cccc3c2OC(CN)C3)c1 (stereo not given),-5.59
4,O=S(=O)(N1CCOCC1)N1CCCCC1CCn1cccn1 (stereo not given),29.5
5,CN(C)C[C@@H]1CN(C(=O)c2cc(-c3ccccc3)n[nH]2)C[C@@H]1CO,-6.79
6,O=C(C1CNCCN1C(=O)CCOc1ccccc1)N1CCOCC1 (stereo not given),13
7,CN(CCc1ccccn1)CCc1nccs1,0.423
8,O=C(CCN1CCCCO1)N1CC[C@H](O)[C@@H](O)C1,-7.38
9,O=C(CCC1CCCN(C(=O)CCN2CCCCO2)C1)N1CCCC1 (stereo not given),-2.7
10,COc1ccccc1CN(Cc1nc(CC(C)C)no1)C1CC1,14.9
11,CCn1ncnc1C(C)Nc1cc(C2CC2)ncn1 (stereo not given),3.16
12,COCCC(=O)N(C)CCC1=CCN(C)CC1,-12.9
13,CN(C)C(CNC(=O)c1[nH]nc(C2CC2)c1Br)C1CC1 (stereo not given),-3.39
14,CN(C)c1cc(CNC(=O)C2COc3ccccc3O2)ccn1 (stereo not given),0.412
15,CC(C)c1nc(CSc2nnc(C3CC3)n2CC(N)=O)no1,-5.73
16,CN(CCNC(=O)Nc1ccn(C)n1)Cc1ccc(F)cc1,3.18
17,Cc1ccc(C)n1-c1ccsc1C(=O)NCC(=O)N1CCCC1,2.6
18,Cc1cc(CNC(=O)N2CCOC(c3ccccc3Cl)C2)no1 (stereo not given),-7.62
19,CC(=O)NCc1ccc(C(=O)N2CCCc3c(F)ccc(C)c32)cc1,-0.0493
20,CCS(=O)(=O)NCc1nc(C)cc(N2CCOCC2)n1,0.985

row,SMILES,Percent Effect [%]
1,CCOC(=O)N(C)CC(=O)NCCc1coc(-c2ccc(C)cc2)n1,-1.7
2,CC1CCN(c2ccc(C(=O)N3CCCC3c3nncn3C)cn2)CC1 (stereo not given),-4.84
3,Cc1cc(C)n(C2CCN(C(=O)c3cn4ccsc4n3)C2)n1 (stereo not given),-11.9
4,CCOc1cc(F)ccc1NC1CCN(CC(F)(F)F)C1=O (stereo not given),-28.4
5,CC(C)Oc1cccc(F)c1C(C(=O)O)N1CCCC1 (stereo not given),8.59
6,Oc1cc(C2CCCN(Cc3cccs3)C2)nc(-c2ccccn2)n1 (stereo not given),16.9
7,Cc1ncc2c(n1)CN(Cc1nc(-c3ccco3)oc1C)CC2,-38.3
8,Cc1nonc1CNC(=O)C(C)Oc1ccccc1F (stereo not given),5.55
9,CC(C(=O)Nc1nccs1)N(C)Cc1cccc(C#N)c1 (stereo not given),8.51
10,Cc1ccccc1C(=O)NC[C@@H]1CCN(C(=O)CN2CCCC2)C[C@H]1O,-0.0834
11,COc1ccc(Cl)cc1C(=O)N1C[C@@H](NC(=O)N(C)C)[C@H](C(C)C)C1,2.28
12,CC(C)(NCCCOc1ccc(C#N)cc1)c1nccs1,3.77
13,CS(=O)(=O)N1CC[C@]2(O)CCN(c3cc(C#N)ccn3)C[C@@H]2C1,-6.37
14,COCCN1CC(=O)N2CC[C@@H](O)C[C@H]2C1=O,-8.25
15,Cc1nc(C(C)C)sc1C(C)N(C)C(=O)c1ccc(=O)n(C)n1 (stereo not given),-6.04
16,Cc1ccc(-c2cc(C(=O)N(C)Cc3noc4c3CCCC4)[nH]n2)o1,4.24
17,CCc1noc(C(C)N2CCc3c(ncn3C3CC3)C2)n1 (stereo not given),14.3
18,CN(CCc1ccccn1)c1cnn(C)c(=O)c1Br,-11.5
19,Cc1nc(CN2CCCC2Cn2ccnc2C(C)C)nc2ccccc12 (stereo not given),-10.6
20,N#Cc1c(N)nc2c(c1-c1c[nH]nc1C1CCCCC1)COCC2,42.5
